In PubChem BioAssay (Tox21):
Inconclusive results are not listed. Unmarked numbers belong to inactive results. Calls of active or inactive are those of the source. Unless noted, calls follow the shape of the full dose curve.

Target: Vitamin D3 receptor (Homo sapiens) (UniProt P11473)
Assay: qHTS assay to identify small molecule agonists of the vitamin D receptor (VDR) signaling pathway (AID 743222); also: potency is read from the fitted curve at half-maximal effect
Conditions: HEK293T VDR-UAS-bla, beta-lactamase FRET ratio, 16 h; series mostly up to 63.5 µM; activation: at the top concentration
Procedure, shortened: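 VDR-bla cells, 2,000/well; 4 h preincubation 37C; cpd (DMSO) 16 h; LiveBLAzer B/G substrate 2 h RT; fluorescence intensity read.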
% is scaled to controls: 0 for no effect and ±100 for the full control effect.

Vitamin D3 receptor (Homo sapiens), sequence (P11473 whole entry, looked up): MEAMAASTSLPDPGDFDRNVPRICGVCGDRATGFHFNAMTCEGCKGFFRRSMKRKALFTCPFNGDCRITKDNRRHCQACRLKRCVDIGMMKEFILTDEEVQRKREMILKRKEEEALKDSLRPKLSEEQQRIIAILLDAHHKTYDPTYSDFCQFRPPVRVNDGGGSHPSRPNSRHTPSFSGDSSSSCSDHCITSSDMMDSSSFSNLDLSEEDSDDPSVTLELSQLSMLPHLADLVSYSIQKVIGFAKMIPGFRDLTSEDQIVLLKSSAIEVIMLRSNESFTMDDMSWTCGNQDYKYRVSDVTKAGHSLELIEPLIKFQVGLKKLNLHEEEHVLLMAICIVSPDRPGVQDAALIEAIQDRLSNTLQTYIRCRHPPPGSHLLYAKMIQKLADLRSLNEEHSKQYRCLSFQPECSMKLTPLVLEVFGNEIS

Row | Compound | activation | Potency
1 | COc1ccc(NC(=O)CC(C)=O)cc1 | -8.62% | –
2 | Cc1cccc(C)c1NC(=O)c1ccc(N)cc1 | 0.721% | –
3 | O[C@@H]([C@H](O)[C@H](O)CBr)[C@H](O)CBr | -0.929% | –
4 | CCCCCCCC | 1.29% | –
5 | Cl[Si](Cl)(c1ccccc1)c1ccccc1 | -7.71% [at 81.1 µM] | –
6 | OCC(F)(F)F | -1.64% [at 81.1 µM] | –
7 | C=CCCC(=O)/C=C/C1C(C)=CCCC1(C)C (stereo unspecified) | -0.0676% | –
8 | C[C@H]1NCc2cc(-c3ccc4c(=O)c(C(=O)O)cn(C5CC5)c4c3OC(F)F)ccc21 | 4.85% [at 29.5 µM] | –
9 | CCCNCCC | 0.584% [at 81.1 µM] | –
10 | O=C(Oc1ccccc1)Oc1ccccc1 | 0.0131% | –
11 | Cc1nc2n(c(=O)c1CCN1CCC(c3noc4cc(F)ccc34)CC1)CCCC2 | -0.978% | –
12 | Oc1cc(Cl)cc(Cl)c1Cl | -11.1% [at 81.1 µM] | –
13 | Clc1sc(Cl)c(Cl)c1Cl | -4.25% | –
14 | CC(CO)Oc1ccccc1 (stereo unspecified) | 1.44% [at 81.1 µM] | –
15 | COc1cc(C)ccc1O | -6.38% | –
16 | CC(=O)Oc1cc2c(s1)CCN(C(C(=O)C1CC1)c1ccccc1F)C2 (stereo unspecified) | 0.546% | –
17 | Cc1ccc(-c2ccccc2)cc1 | -4.46% | –
18 | CCCC[P+](C)(CCCC)CCCC | -7.58% [at 81.1 µM] | –
19 | COc1ccc(-c2coc3cc(O)ccc3c2=O)cc1 | -5.61% | –
20 | O=S(=O)(O)c1ccc(N=Nc2c(O)ccc3ccccc23)cc1 | -14.6% | –
21 | C=CC(C)(CCC=C(C)C)OC=O (stereo unspecified) | 7.87% | –
22 | CCCC(=O)OCCc1ccccc1 | -0.167% | –
23 | CCCCCCCC/C=C\CCCCCCCCN | -9.17% | –
24 | OC/C=C/CO | -0.599% | –
25 | C#CC1(O)CC[C@H]2[C@@H]3CCC4=CCCC[C@@H]4[C@H]3CC[C@@]21C (stereo partly specified) | – | inactive
26 | O=S(=O)(O)c1ccc(Nc2nc(Nc3ccc(/C=C/c4ccc(Nc5nc(Nc6ccc(S(=O)(=O)O)cc6)nc(N(CCO)CCO)n5)cc4S(=O)(=O)O)c(S(=O)(=O)O)c3)nc(N(CCO)CCO)n2)cc1 | – | 13.2 µM (active)
27 | Cc1c(F)c(N2CCNC(C)C2)cc2c1c(=O)c(C(=O)O)cn2C1CC1 (stereo unspecified) | -3.14% | –
28 | O=C(O)c1cccc(C(F)(F)F)c1 | 1.58% | –

Target: Vitamin D3 receptor (Homo sapiens) (UniProt P11473)
Assay: qHTS assay to identify small molecule antagonists of the vitamin D receptor (VDR) signaling pathway (AID 743223; active = well fitted inhibition curve with a large enough effect in the signal ratio in the repeat runs, not every such curve was filed as active; the % refers to the signal ratio)
Conditions: VDR-UAS-bla HEK293T, beta-lactamase FRET ratio, 16 h; series mostly up to 61 µM; activity change, negative = inhibition: at the top concentration
Procedure, shortened: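 Reporter line VDR-bla; stimulus 1alpha,25-(OH)2 vitamin D3, 3 nM final; compound co-addition, 16 h 37C/5% CO2; LiveBLAzer B/G substrate 2 h RT; fluorescence intensity.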

Row | Compound | activity change, negative = inhibition
29 | COc1ccc(NC(=O)CC(C)=O)cc1 | 6.75%
30 | Cc1cccc(C)c1NC(=O)c1ccc(N)cc1 | 2.66%
31 | CCCCCCCC | 1.22%
32 | Cl[Si](Cl)(c1ccccc1)c1ccccc1 | 5.97% [at 78.8 µM]
33 | OCC(F)(F)F | 20.3% [at 78.8 µM]
34 | C=CCCC(=O)/C=C/C1C(C)=CCCC1(C)C (stereo unspecified) | -2.49%
35 | C[C@H]1NCc2cc(-c3ccc4c(=O)c(C(=O)O)cn(C5CC5)c4c3OC(F)F)ccc21 | 21.3% [at 28.5 µM]
36 | O=C(Oc1ccccc1)Oc1ccccc1 | 2.83%
37 | Oc1cc(Cl)cc(Cl)c1Cl | 2.6% [at 78.8 µM]
38 | Clc1sc(Cl)c(Cl)c1Cl | 13.9%
39 | CC(CO)Oc1ccccc1 (stereo unspecified) | -2.04% [at 78.8 µM]
40 | COc1cc(C)ccc1O | -13.3%
41 | CN(C)[C@@H](CCOc1cccc2ccccc12)c1ccccc1 | -28.5%
42 | CCCC[P+](C)(CCCC)CCCC | -13% [at 78.8 µM]
43 | O=S(=O)(O)c1ccc(N=Nc2c(O)ccc3ccccc23)cc1 | -7.48%
44 | C=CC(C)(CCC=C(C)C)OC=O (stereo unspecified) | 7.28%
45 | OC/C=C/CO | -6.34%
46 | Cc1c(F)c(N2CCNC(C)C2)cc2c1c(=O)c(C(=O)O)cn2C1CC1 (stereo unspecified) | -0.697%
